PubChem BioAssay AID686978 (National Center for Advancing Translational Sciences (NCATS), 2013)
The whole screen tested about 420,000 compounds, of which about 64,000 (15%) were called active. Inconclusive results (about 27%) are left out. Only a sample is shown. Unmarked numbers belong to inactive results. Calls follow the shape of the dose curve; as a rule, active = well fitted inhibition curve with a large enough effect; inconclusive = small, poorly fitted or top-dose-only effect; inactive = flat fitted curve, though single readings scatter.

assay: qHTS for Inhibitors of human tyrosyl-DNA phosphodiesterase 1 (TDP1): qHTS in cells in absence of CPT; details: DT40 Tdp1-/- hTDP1 cells, no CPT, ATP luminescence, 48 h; activity change, negative = growth inhibition: at 46.2 µM (top of the series); also: nearly all actives have a fitted effect of over 55% in size
In short: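 Camptothecin absent (DMSO only). Human TDP1-complemented DT40 knockout cells, 400 cells/well, 37 °C for minimum 48 hr; ATP measured via CellTiter-Glo, 30 min dark incubation, luminescence.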
% is scaled to controls: 0 for no effect and ±100 for the full control effect; potency is read from the fitted curve at half-maximal effect.

Row | Compound | activity change, negative = growth inhibition [%] | Potency
1 | CCCc1ccc(OCC(=O)NNC(=S)NC(=O)c2ccco2)cc1 |  | 20.6 µM (active)
2 | COc1ccc2c(c1)C(=C(C#N)C#N)C(=O)N2CCc1ccccc1 |  | 14.6 µM (active)
3 | O=C(CSc1nc2[nH]ncc2c(=O)[nH]1)Nc1ccc(F)cc1 | 1.91 | 
4 | O=C(CN1C2=NCCN2c2ccccc21)c1cccs1 | -19.9 | 
5 | CCOC(=O)c1ccc(-c2ccc(/C=C(\C#N)C(=O)Nc3ccc(OCC)cc3)o2)cc1 | 1.66 | 
6 | O=C(CSc1nc2cc3c(cc2c(=O)n1CCC1=CCCCC1)OCO3)NCc1ccco1 | 2.72 | 
7 | COc1ccc(OC)c(NC(=O)CSc2nc3cccnc3n2C)c1 |  | 16.4 µM (active)
8 | Cc1ccc(NC(=S)NCc2ccccc2Cl)c(C)c1 |  | 20.6 µM (active)
9 | COc1cc(OC)cc(-c2nnc(SCC(=O)Nc3ccc(C(=O)O)cc3)s2)c1 | -25.9 | 
10 | Cc1cccc(NC(=O)CSc2nc3c(c(=O)[nH]2)CCC3)c1C | -22.3 | 
11 | CCCCn1c(N)c(N(CC)C(=O)c2ccc(N(C)S(=O)(=O)c3ccc(C)cc3)cc2)c(=O)[nH]c1=O | -0.183 | 
12 | CCOc1ccc(C(=O)NC2CCN(C(=O)Nc3ccccc3OC)CC2)cc1 | -20.6 | 
13 | O=S(=O)(Cc1nnnn1-c1ccccc1)c1ccccc1 | 30.9 | 
14 | C[n+]1cccc(C(=O)O)c1 | -1.14 | 
15 | C=CCSc1ccc(S(=O)(=O)N2CCN(C)CC2)cn1 | -4.94 | 
16 | CCOc1ccccc1C(=O)NCCCn1ccnc1 | -10.6 | 
17 | CCCNc1ncnc2sc(C)c(C)c12 |  | 13 µM (active)
18 | NS(=O)(=O)c1cc(C(=O)OCC(=O)NNC(=O)c2ccccc2)ccc1Cl | 4.14 | 
19 | Cc1cc(C)cc(NC(=O)CSCc2cnn(-c3ccccc3)c2-n2cccc2)c1 |  | 10.3 µM (active)
20 | OCC[C@H]1C[C@H](O)[C@@H](O)[C@]2(CCCCO2)O1 | -6.13 | 
21 | COCCN1C(=O)N[C@@H](CCc2ccccc2)[C@H](C(C)=O)[C@H]1C | -9.51 | 
22 | CCc1nnc(NC(=O)C2CCCN2S(=O)(=O)c2ccccc2)s1 (stereo not given) | 4.37 | 
23 | CCOC(=O)CC1C(=O)NCCN1c1nc2c(C)cccn2c(=O)c1/C=C1\SC(=S)N(C(C)CC)C1=O (stereo not given) |  | 18.4 µM (active)
24 | COC(=O)c1cc(NC(=O)CCc2c(C)nc3c4c(C)cc(C)nc4nn3c2C)cc(C(=O)OC)c1 | -21.8 | 

Row | Compound | activity change, negative = growth inhibition [%] | Potency
25 | Cc1noc(C)c1COC(=O)Cn1c(C)nc2ccccc21 | -5.16 | 
26 | CCCN(CCC)c1c([N+](=O)[O-])c(=O)oc2ccccc12 | -6.56 | 
27 | COc1ccc(/C=C/c2ccnc3ccccc23)cc1OC |  | 12.6 µM (active)
28 | CCOC(=O)c1ccccc1OC(=O)Oc1ccccc1C(=O)OCC | -23.8 | 
29 | CCOc1ccccc1C1CC(c2cccc(NS(C)(=O)=O)c2)=NN1C(=O)c1ccccc1 (stereo not given) | -12 | 
30 | O=C(Nc1cccnc1)c1cc([N+](=O)[O-])ccc1Cl | -29.7 | 
31 | COCCN(CCOC)S(=O)(=O)NC[C@H]1O[C@@H](n2cnc3c(N)ncnc32)[C@H](O)[C@@H]1O | -1.26 | 
32 | COc1ccc(C(=O)OCC(=O)NCC2CCCO2)cc1[N+](=O)[O-] (stereo not given) | 12.4 | 
33 | Cc1ccc(N2CC(C(=O)N3CCC4(CC3)CC(=O)c3ccccc3O4)CC2=O)cc1C (stereo not given) |  | 14.6 µM (active)
34 | COCCNC(=O)c1cc2c(Br)ccc(Br)c2nc1N | -7.33 | 
35 | CCOc1c(N2CCCCC2)c(=O)c1=O | -12.1 | 
36 | O=C(c1csnn1)N1CCC2(CCN(Cc3nccs3)CC2)CC1 | -9.33 | 
37 | Cc1ccc(CN2CCN(Cc3cn(C)nc3-c3ccccc3)CC2CCO)o1 (stereo not given) | -4.56 | 
38 | NC(=O)c1ccc(N2CCOCC2)nc1 | 22.6 | 
39 | CCOC(=O)c1c(Cc2ccc(Cl)cc2)c[nH]c1C | -25.9 | 
40 | O=C(OCC(=O)N1CCCC1=O)c1cc(S(=O)(=O)N2CCOCC2)ccc1Cl | -4.83 | 
41 | COc1ccccc1NC(=O)CN1CCN(S(=O)(=O)c2ccc(Br)cc2)CC1 | -0.0441 | 
42 | CCOC(=O)c1c(N)nn(C(=O)c2ccccc2)c1-c1ccccc1 | 8.93 | 
43 | Cc1cccc(C2c3c(n(C)c(=O)n(C)c3=O)N=C3c4ccccc4C(=O)C32)c1 (stereo not given) | -57.1 | 
44 | CCN(CC(=O)NC1CCS(=O)(=O)C1)c1nc(-c2cccnc2)nc2ccccc12 (stereo not given) | -19.4 | 
45 | CCN1C(=O)CS/C1=N\c1nccs1 | -2.04 | 
46 | CCOC(=O)N1CCN(Cc2nnc(-c3ccccc3Cl)o2)CC1 | 22.9 | 
47 | COc1ccc(-n2c(C)csc2=S)cc1 | -9.93 | 
48 | Cc1c(NC(=O)c2coc(=O)c(Br)c2)c(=O)n(-c2ccccc2)n1C |  | 4.11 µM (active)

Row | Compound | activity change, negative = growth inhibition [%] | Potency
49 | CC(=O)N1C[C@@H](CO)[C@@H](N(C)C(=O)c2ccco2)C[C@H]1c1ccccc1 | -1.14 | 
50 | Cc1ccc(N2C(=O)C(Cc3ccccc3)NC2=S)cc1 (stereo not given) | -9.36 | 
51 | COc1cccc(/C=N/Nc2cc(C)nc(-c3ccccc3O)n2)c1O |  | 8.2 µM (active)
52 | COC(=O)C(CC(=O)Nc1cc(C)ccc1C)Nc1ccccc1OC (stereo not given) | -2 | 
53 | CC(C)C(C)(C#N)NC(=O)CSc1nncn1-c1ccccc1 (stereo not given) | -26.6 | 
54 | O=C(COC(=O)/C=C/c1ccc2c(c1)OCO2)NC1CCS(=O)(=O)C1 (stereo not given) | 14.5 | 
55 | COC(=O)C1=C(C(=O)OC)[C@@H]2N(Cc3ccccc3)c3ccccc3[C@@]23C[C@@H](C(=O)OC)N(S(=O)(=O)c2ccc(C(F)(F)F)cc2)C3=N1 | -22.1 | 
56 | COC(=O)c1nc(NC(=O)c2ccccc2)n[nH]1 | -12.7 | 
57 | CC(C)C(=O)Nc1c2c(nn1-c1ccccc1)CSC2 | 4.86 | 
58 | O=C1c2ccccc2C(=O)N1CCOc1ccc(F)cc1 | -5.19 | 
59 | COCCNc1nc2nonc2nc1N1CCCC1c1nccs1 (stereo not given) | 3.79 | 
60 | O=C(Cn1cnc2ccccc2c1=O)NNC(=O)c1ccccc1F | 6.81 | 
61 | CC(=O)c1ccc(NC(=O)CCc2nc(-c3ccc(C)cc3)no2)cc1 |  | 16.4 µM (active)
62 | N#CCc1c(C#N)c(N)nc(N2CCCC2)c1C#N | -12.4 | 
63 | O=C(CC(=O)c1cccnc1)c1ccccc1 |  | 20.6 µM (active)
64 | CCn1c(=O)cc(SCC(=O)NCc2ccc3c(c2)OCO3)c2ccccc21 | -1.5 | 
65 | Cc1cccn2cc(-c3cccc(S(=O)(=O)N4CCCCC4)c3)nc12 | -29.2 | 
66 | Cc1ccc(CNC(=O)CC2Sc3ccccc3NC2=O)cc1 (stereo not given) | -2.06 | 
67 | CCN(CC)CCCN=C(N)N | 2.6 | 
68 | CC1=CC=CC2=N/C(=N\S(=O)(=O)c3ccc(F)cc3F)c3ccccc3CN12 | -23.1 | 
69 | COC(=O)C1=C(C(=O)c2ccc(C)cc2)C(c2ccccc2)n2nnnc2N1 (stereo not given) | -11.2 | 
70 | O=C(N/N=C/c1c[nH]c2ccccc12)c1ccccc1O | -15.3 | 
